{
  "source": "PubChem BioAssay (NCI)",
  "note": "This is part of a sample that, as a whole, favours compounds with a hit. Of some 83,000 tested, about 20% had one in any assay.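 Cells were grown in 96-well plates and exposed to the test compound at a single concentration for 48 hours; results are reported as percent growth, with values below 10 considered active.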 The source made the active and inactive calls.",
  "data": [
    {"system": "T-47D breast", "assay": "NCI-60 one-dose screen, 48 h (100 = growth as untreated, 0 = no growth, -100 = all killed)", "settings": "10 µM unless noted", "values": [
      {"molecule": "CSc1ccc(-c2n[nH]nc2-c2cc3ccccc3s2)cc1", "growth": "44.9% (inactive)"},
      {"molecule": "Clc1ccc2c(NCCCNc3nc(-n4ccnc4)nc4ccccc34)ccnc2c1", "growth": "70.3% (inactive)"},
      {"molecule": "CN1CCN(c2nc(NCCCNc3ccnc4cc(Cl)ccc34)c3ccccc3n2)CC1", "growth": "40.7% (inactive)"},
      {"molecule": "CN(C)c1ccc(NC(=O)c2ccc(/C=C/C(=O)c3ncc[nH]3)cc2)cc1", "growth": "46.6% (inactive)"},
      {"molecule": "COc1ccc(S(=O)(=O)N2CCCCC2)cc1NC(=O)c1[nH]c(C)c2c1CCCCC2=O", "growth": "15.2% (inactive)"},
      {"molecule": "CCn1c(O)c(/C=N/NC(=O)C(C)c2ccc(CC(C)C)cc2)sc1=S", "note": "(stereo not drawn)", "growth": "38% (inactive)"},
      {"molecule": "Cc1nn(-c2cc(=O)[nH]c3ccc(Cl)cc23)c(N)c1C#N", "growth": "97.1% (inactive)"},
      {"molecule": "O=C1/C(=C(/c2ccccc2)N2CCOCC2)Cc2ccccc21", "growth": "-34.4% (active)"},
      {"molecule": "O=C(COc1cccc(/C=C2\\COc3ccccc3C2=O)c1)Nc1nccs1", "growth": "54.7% (inactive)"},
      {"molecule": "CCN=C1C=CC(=C(c2ccc(N)cc2)c2ccc(N(CC)CC)c(C)c2)C=C1", "growth": "1.14% (active)"},
      {"molecule": "O=C(C(=O)c1ccc2c(c1)OCO2)c1ccc2c(c1)OCO2", "growth": "113% (inactive)"},
      {"molecule": "COc1ccc(/C=C2\\Oc3cc(OCCCCN4CCCC4)ccc3C2=O)cc1", "growth": "87.8% (inactive)"},
      {"molecule": "COc1cc(-c2nn(-c3ccc(Br)cc3)cc2C(=O)O)ccc1O", "growth": "98.5% (inactive)"},
      {"molecule": "O=c1ccccc(-c2ccc(-c3ccco3)cc2)c1O", "growth": "28.7% (inactive)"},
      {"molecule": "Cn1cc(C(=O)c2nc(-c3c[nH]c4ccc(Br)cc34)no2)c2cc(F)ccc21", "growth": "89.7% (inactive)"},
      {"molecule": "COc1ccc(O)c(N=Nc2nccs2)c1", "growth": "37% (inactive)"},
      {"molecule": "CCc1nc(N)nc(N)c1C#CC(C)c1cc(-c2ccnc(C)c2)c2oc(C)nc2c1", "note": "(stereo not drawn)", "growth": "9.59% (active)"},
      {"molecule": "CC(=O)Nc1ccc(-n2c(O)c(/C=N/NC(=O)Cc3ccccc3Nc3c(Cl)cccc3Cl)sc2=S)cc1", "growth": "80.6% (inactive)"},
      {"molecule": "O=Nc1c(O)c(Cl)cc2ccccc12", "growth": "-4.57% (active)"},
      {"molecule": "FC(F)(F)c1ccc(-c2cn3nc(-c4c[nH]c5ccc(Br)cc45)sc3n2)cc1", "growth": "67.6% (inactive)"},
      {"molecule": "Cn1cc(-c2nonc2-c2c[nH]c3ccccc23)c2cccnc21", "growth": "27% (inactive)"},
      {"molecule": "Cn1cc(-c2nonc2-c2cn(C)c3ccc(F)cc23)c2ccccc21", "growth": "37.3% (inactive)"},
      {"molecule": "Brc1ccc(-c2csc(Nc3ccccn3)n2)cc1", "growth": "53.7% (inactive)"},
      {"molecule": "Clc1ccc2c(NCCNc3nc(N4CCOCC4)nc4ccccc34)ccnc2c1", "growth": "-15% (active)"},
      {"molecule": "COc1ccc(-c2cc(-c3ccc(Nc4ccnc5cc(Cl)ccc45)cc3)nc(N3CCOCC3)n2)cc1", "growth": "-23% (active)"},
      {"molecule": "COc1cc2c(cc1-c1c(C)noc1C)ncc1nc(C3CCCC3)n([C@H](C)COC(F)F)c12", "growth": "29.7% (inactive)"},
      {"molecule": "CCOc1cc2ncc(C#N)c(Nc3ccc(OCc4cccc(F)c4)c(Cl)c3)c2cc1NC(=O)CCCCC1CCSS1", "note": "(stereo not drawn)", "growth": "64.4% (inactive)"},
      {"molecule": "Oc1ccccc1-c1nnc(CNc2ccc(Cl)cc2)o1", "growth": "30.9% (inactive)"},
      {"molecule": "COc1cc2c(cc1-c1c(C)noc1C)ncc1nc(C3CCCCC3)n([C@H](C)COC(F)F)c12", "growth": "32.8% (inactive)"},
      {"molecule": "COc1cc(/C=C/C(=O)Nc2cccnc2Nc2ccc(F)cc2)cc(OC)c1OC", "growth": "93.3% (inactive)"},
      {"molecule": "Cn1c(NCCc2ccc(O)c(O)c2)nc2c1c(=O)n(Cc1ccc(Cl)c(Cl)c1)c(=O)n2C", "growth": "58% (inactive)"},
      {"molecule": "Cc1ccc(C2=NN3C(C2)c2cc(Br)ccc2OC32CCN(Cc3ccccc3)CC2)o1", "note": "(stereo not drawn)", "growth": "86.6% (inactive)"},
      {"molecule": "O=C1/C(=C/C(Cl)=C/c2ccccc2)SC(=S)N1CCc1ccc(O)cc1", "growth": "-34.4% (active)"},
      {"molecule": "NC(=O)c1cc(Br)ccc1NC(=O)/C=C/c1ccccc1", "growth": "36.4% (inactive)"},
      {"molecule": "CC(O)CN(CC(C)O)c1ccc2c(c1)Cc1cc([N+](=O)[O-])ccc1-2", "note": "(stereo not drawn)", "growth": "109% (inactive)"},
      {"molecule": "C=C1C(=O)O[C@H]2[C@H]1CC/C(COC(=O)c1cc3cc(OC)ccc3[nH]1)=C\\CC[C@@]1(C)O[C@@H]21", "growth": "-60.6% (active)"},
      {"molecule": "COc1cc(C(=O)/C=C/c2cccnc2Nc2ccc(Cl)cc2)cc(OC)c1OC", "growth": "-67.3% (active)"},
      {"molecule": "O=c1cc(CSc2nnc(SCc3cc(=O)oc4c3ccc3ccccc34)o2)c2ccc3ccccc3c2o1", "growth": "78.6% (inactive)"}
    ]}
  ]
}
